Results published in PubChem BioAssay.
Calls of active or inactive are those of the source. Unless noted, the rule behind the calls is not given here.

Legend:
[1] = kinase inhibitors against Plasmodium liver-stage infection, cell-based, known kinase inhibitor set, luminescence, hepatoma host viability (AID 624392); details: Plasmodium liver stage in hepatoma cells, luciferase luminescence, concentration not given here; liver cell % of control: measured here: host liver cell viability; parasite % of control: stronger effect = lower value;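 note: infected cells incubated roughly two days before readout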
[2] = modulators of glucocorticoid suppression of NF-kB, cell-based, luciferase, IL-1B stimulus, dexamethasone (AID 624486); details: NF-kB luciferase reporter, IL-1B + dexamethasone, luminescence; percent of negative control (+Dex): actives lie on both sides, concentration not given here; z-score: measured here: IL-1B alone, no Dex;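 for percent of negative control (+Dex): 100% = mean signal of vehicle control wells on the plate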
[3] = kinase inhibitors altering Pseudomonas killing of worms, whole organism (AID 651566);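 note: tested at 14 µM; sign flipped so higher z means a lower ratio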; details: C. elegans killed by P. aeruginosa, survival ratio
[4] = activators of macrophage pro-inflammatory response, cell-based, murine, luminescence (AID 652131); details: murine macrophage pro-inflammatory reporter, stronger effect = higher value
[5] = molecular target: Cellular tumor antigen p53 (Homo sapiens) (UniProt P04637); assay: kinase inhibitors altering GFP-p53 stability in HPV16-positive cells, imaging, known kinase inhibitor set, EGFP/DsRed ratio (AID 1053116); details: stronger effect = higher value; EGFP object count: measured here: GFP-p53 positive objects count;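 note: cells exposed to compounds for 24 h at 37 °C before reading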
[6] = IRF3 reporter activation in THP-1 macrophages, cell-based, PMA-stimulated THP-1, luminescence (AID 1053176); details: PMA-differentiated THP-1, IRF3 reporter luminescence; stronger effect = higher value
[7] = survival rescue of mitochondrial mutant cells in low glucose, primary screen, MELAS cybrids, Rieske KO mouse fibroblasts, CellTiter-Glo (AID 1508586;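 active = mean z-score across replicates of 1.96 or higher in either the MELAS or the Rieske mutant cell line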;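 note: z relative to plate mean and SD of compound and empty wells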)
[8] = MELAS cybrid survival, CellTiter-Glo 48 h, stronger effect = higher value
[9] = Rieske KO mouse fibroblast survival, CellTiter-Glo 72 h

Sequence of Cellular tumor antigen p53 (Homo sapiens) (P04637 whole entry, looked up): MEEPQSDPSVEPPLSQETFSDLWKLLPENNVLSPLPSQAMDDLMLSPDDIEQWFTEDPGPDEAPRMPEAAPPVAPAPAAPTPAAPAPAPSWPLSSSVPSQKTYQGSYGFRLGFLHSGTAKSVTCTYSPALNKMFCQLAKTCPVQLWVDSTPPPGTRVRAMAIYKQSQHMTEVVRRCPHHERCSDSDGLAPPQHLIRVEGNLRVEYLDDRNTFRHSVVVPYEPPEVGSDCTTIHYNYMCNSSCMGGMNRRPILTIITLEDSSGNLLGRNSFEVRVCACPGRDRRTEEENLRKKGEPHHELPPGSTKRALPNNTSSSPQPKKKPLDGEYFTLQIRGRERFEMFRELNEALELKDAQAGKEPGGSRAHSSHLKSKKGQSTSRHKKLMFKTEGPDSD

SMILES	liver cell % of control [1] [%]	parasite % of control [1]	percent of negative control (+Dex) [2]	z-score [2]	z-score [3]	z-score [4]	EGFP object count [5]	EGFP/DsRed ratio [5]	fraction signal [6]	z-score [7, 8]	z-score [7, 9]
O=C(O[C@H]1CN[C@H](C#Cc2cc3ncnc(Nc4ccc(Cc5ccccc5)cc4)c3s2)C1)N1CCOCC1	106	85.4% (inactive)	88% (inactive)	-1.34	-0.335 (inactive)	0.302 (inactive)	5.5	0.104 (inactive)	-0.006 (inactive)	-0.24 (inactive)	-0.218
CCCN1CCC=C(c2ccc(Nc3nc(Nc4ccccc4C(N)=O)c4cc[nH]c4n3)c(C)c2)C1	86.8	580% (inactive)	88% (inactive)	-0.67	0.47 (inactive)	-1.61 (inactive)	4	0.193 (inactive)	0 (inactive)	-0.329 (inactive)	0.0526
COc1ccc(-c2coc3ncnc(N)c23)cc1	92.2	116% (inactive)	84% (inactive)	-0.765	0.065 (inactive)	-0.443 (inactive)	4	0.227 (inactive)	0.002 (inactive)	-0.507 (inactive)	-0.245
O=C1NC(=O)C(c2cccc(Cl)c2)=C1Nc1ccc(Cl)c(C(=O)O)c1	102	122% (inactive)	96.5% (inactive)	0.205	-0.33 (inactive)	-0.043 (inactive)	2.5	0.103 (inactive)	0 (inactive)	-0.755 (inactive)	-0.327
c1ccc(Cc2nc3ccc(Nc4ncnc5ccccc45)cc3[nH]2)cc1	166	15.2% (inactive)	83% (inactive)	-0.365	1.34 (inactive)	4.91 (inactive)	5	0.119 (inactive)	-0.007 (inactive)	0.254 (inactive)	-0.299
CS(=O)(=O)Nc1ccc(N=Cc2c(O)[nH]c3ccccc23)cc1	95.2	107% (inactive)	108% (inactive)	1.36	0.265 (inactive)	2.34 (inactive)	4	0.123 (inactive)	-0.0045 (inactive)	1.4 (inactive)	-0.36
COC(=O)c1ccc2c(c1)/C(=C\c1cc(Br)c(O)c(Br)c1)C(=O)N2	150	12.2% (active)	110% (inactive)	0.355	-0.645 (inactive)	-0.838 (inactive)	1	0.00779 (inactive)	-0.012 (inactive)	-0.186 (inactive)	-0.227
CNC(=O)c1cncc(/C=C/c2ccccc2C)c1	170	27.9% (inactive)	108% (inactive)	-0.24	0.255 (inactive)	0.604 (inactive)	4	0.0734 (inactive)	0.0395 (inactive)	0.836 (inactive)	-0.131
CN1CCC(C(=O)NC2NNC3NNC(c4ccccc4)CC32)CC1 (stereo not drawn)	89.8	66% (inactive)	90.5% (inactive)	-0.385	-0.44 (inactive)	3.5 (inactive)	24	0.259 (inactive)	-0.0035 (inactive)	-0.114 (inactive)	-0.215
CCN(CC)Cc1ccc(Nc2nccc(-c3cnn4ncccc34)n2)cc1	52.3	12.5% (active)	3% (active)	-9.2	-0.59 (inactive)	-2.04 (inactive)	3	0.0517 (inactive)	0.0075 (inactive)	0.539 (inactive)	1.65
COc1cc(N2CCN(C(C)C)CC2)ccc1Nc1nc(Nc2ccc(F)cc2C(=O)NC[C@@H](O)CO)c2cc[nH]c2n1	85	330% (inactive)	103% (inactive)	0	-0.875 (inactive)	-0.151 (inactive)	3.5	0.273 (inactive)	0 (inactive)	-0.811 (inactive)	0.239
COc1cccc(/C=N/Nc2ncnc3c2cnn3-c2cccc(OC)c2)c1	96.7	107% (inactive)	91.5% (inactive)	-0.3	-0.385 (inactive)	0.307 (inactive)	9	0.222 (inactive)	0.0045 (inactive)	0.209 (inactive)	-0.582
CCn1cc(-c2ccnc3[nH]ccc23)c(-c2cccc(NC(=O)Nc3ccc(OCc4ccccc4)cc3)c2)n1	76	95.6% (inactive)	93.5% (inactive)	0.135	-1.14 (inactive)	-1.24 (inactive)	6.5	0.11 (inactive)	-0.0115 (inactive)	0.828 (inactive)	0.137
CN(C)CCNC(=O)Nc1ccc(N(C)c2ccnc(Nc3ccc(CS(C)(=O)=O)cc3)n2)cc1	111	94.7% (inactive)	101% (inactive)	-0.235	-0.12 (inactive)	3.19 (inactive)	1	0.0718 (inactive)	0.0045 (inactive)	-0.741 (inactive)	-0.109
Clc1ccc(CNc2nccc(-c3cnn4ncccc34)n2)cc1	78.2	176% (inactive)	26.5% (active)	-7.22	0.125 (inactive)	-1.14 (inactive)	1	0.0281 (inactive)	0 (inactive)	0.484 (inactive)	-0.266
O=S1CCN(Cc2ccc(-c3ccc4ncnc(Nc5ccc(OCc6ccccc6)c(F)c5)c4c3)o2)CC1	81.6	112% (inactive)	77.5% (inactive)	-1.04	-0.505 (inactive)	0.693 (inactive)	2.5	0.0418 (inactive)	0.012 (inactive)	-0.335 (inactive)	-0.276
CN1CCC(n2cnc(-c3ccc(F)cc3)c2-c2ccnc(N)n2)CC1	83.2	168% (inactive)	107% (inactive)	2.09	0.34 (inactive)	3.77 (inactive)	1.5	0.024 (inactive)	-0.004 (inactive)	-0.312 (inactive)	-0.31
COc1cc(Nc2ncc(-c3ccccc3)o2)cc(OC)c1	105	156% (inactive)	158% (inactive)	5.51	-1.38 (inactive)	1.77 (inactive)	3.5	0.0542 (inactive)	0.0025 (inactive)	0.0476 (inactive)	-0.415
Cc1nnc(-c2ccc(C)c(-c3ccc(C(=O)Nc4cccc(C#N)c4)cc3)c2)o1	117	154% (inactive)	100% (inactive)	0.575	-0.18 (inactive)	-0.619 (inactive)	1.5	0.0236 (inactive)	-0.004 (inactive)	-0.755 (inactive)	-0.283
Nc1ncnc2occ(-c3ccc(NC(=O)Nc4cc(C(F)(F)F)cc(C(F)(F)F)c4)cc3)c12	58.8	11.2% (inactive)	77.5% (inactive)	-2.48	-0.205 (inactive)	-1.51 (inactive)	2	0.014 (inactive)	-0.006 (inactive)	-0.873 (inactive)	-0.237
CC(C)(CO)CNC(=O)c1ccc2[nH]c(O)c(N=Nc3ccc(S(N)(=O)=O)cc3)c2c1	82.1	103% (inactive)	93% (inactive)	-0.01	-1.1 (inactive)	-0.381 (inactive)	3	0.052 (inactive)	-0.004 (inactive)	-0.345 (inactive)	-0.442
CCNC(=O)O[C@H]1CN[C@H](C#Cc2cc3ncnc(Nc4ccc(OCc5cccc(F)c5)c(Cl)c4)c3s2)C1	105	113% (inactive)	82.5% (inactive)	-0.355	1.02 (inactive)	-0.875 (inactive)	5.5	0.233 (inactive)	-0.003 (inactive)	0.000408 (inactive)	-0.264
COc1ccc2c(-c3ccnc(Nc4cccc(OC(F)(F)F)c4)n3)cnn2n1	77.9	166% (inactive)	91% (inactive)	-0.08	-0.6 (inactive)	-0.916 (inactive)	5.5	0.0552 (inactive)	-0.005 (inactive)	0.611 (inactive)	-0.245
COc1cc2ncnc(Nc3ccc4c(cnn4Cc4ccccc4)c3)c2cc1OC	114	129% (inactive)	71.5% (inactive)	-2.37	-0.95 (inactive)	3.16 (inactive)	4	0.17 (inactive)	0.032 (inactive)	0.162 (inactive)	-0.293
CC(C)COC(=O)c1ccc2[nH]c(O)c(C=Nc3ccc(S(N)(=O)=O)cc3)c2c1	61	105% (inactive)	108% (inactive)	0.975	0.47 (inactive)	-1.9 (inactive)	3.5	0.0968 (inactive)	-0.013 (inactive)	-0.896 (inactive)	0.112
Cc1cc(O)cc(C)c1/C=C/c1cncc(C(N)=O)c1	105	146% (inactive)	106% (inactive)	0.29	-0.395 (inactive)	0.198 (inactive)	4	0.013 (inactive)	-0.001 (inactive)	-0.353 (inactive)	-0.218
CS(=O)(=O)CCNCc1cc(-c2cc3c(Nc4ccc(OCc5cccc(F)c5)c(Cl)c4)ncnc3s2)cs1	91.2	132% (inactive)	79.5% (inactive)	-0.645	0.375 (inactive)	0.207 (inactive)	4.5	0.11 (inactive)	-0.0035 (inactive)	-0.394 (inactive)	-0.666
CCCN1CCC(c2ccc(Nc3nc(Nc4cc(F)ccc4C(N)=O)c4cc[nH]c4n3)c(OC)c2)CC1	73	355% (inactive)	72% (inactive)	-1.46	0.62 (inactive)	-0.577 (inactive)	22.5	0.237 (inactive)	-0.0085 (inactive)	-0.472	7.31
